Test results published in PubChem BioAssay.

How the values were obtained:
Assay in all cases: Peg3 promoter luciferase inhibitors, potency, dose response, cell-based, HeLa, CREF/GAPDH counter-screen panel (AID 624167)
PEG-3 [1] = biological target: PEG-3 (UniProt Q6IN02); conditions: CREF/GAPDH counter-screens; HeLa PEG-Prom luciferase reporter, overnight, run 1, dose range 1, at 100 µM (top of the series) unless noted
PEG-3 [2] = biological target: PEG-3 (UniProt Q6IN02); conditions: CREF/GAPDH counter-screens; HeLa PEG-Prom luciferase reporter, overnight, run 2, dose range 1, at 100 µM (top of the series) unless noted
Rat fibroblasts (CREF) [3] = conditions: CREF/GAPDH counter-screens; run 1, dose range 1, at 100 µM (top of the series)
Rat fibroblasts (CREF) [4] = conditions: CREF/GAPDH counter-screens; run 2, dose range 1, at 100 µM (top of the series)

Sequence of PEG-3 (Q6IN02 whole entry, looked up): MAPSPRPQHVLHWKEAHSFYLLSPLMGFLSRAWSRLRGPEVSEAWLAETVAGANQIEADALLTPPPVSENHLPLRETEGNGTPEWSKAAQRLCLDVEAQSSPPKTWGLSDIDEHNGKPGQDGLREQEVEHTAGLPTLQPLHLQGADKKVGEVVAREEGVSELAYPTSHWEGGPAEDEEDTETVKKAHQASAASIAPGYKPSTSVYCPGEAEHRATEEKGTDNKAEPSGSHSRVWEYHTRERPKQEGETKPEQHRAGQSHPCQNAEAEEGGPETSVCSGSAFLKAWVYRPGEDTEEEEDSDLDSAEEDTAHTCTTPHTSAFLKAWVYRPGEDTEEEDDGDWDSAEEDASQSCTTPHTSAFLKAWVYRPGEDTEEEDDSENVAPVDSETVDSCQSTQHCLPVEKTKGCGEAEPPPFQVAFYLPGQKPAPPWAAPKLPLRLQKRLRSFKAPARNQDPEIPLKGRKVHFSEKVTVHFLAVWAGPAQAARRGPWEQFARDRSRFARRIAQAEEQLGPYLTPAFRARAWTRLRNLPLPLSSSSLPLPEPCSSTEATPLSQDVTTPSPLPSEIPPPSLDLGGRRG

| Compound | inhibition (PEG-3 [1]) | inhibition (PEG-3 [2]) [%] | inhibition (Rat fibroblasts (CREF) [3]) [%] | inhibition (Rat fibroblasts (CREF) [4]) [%] |
| --- | --- | --- | --- | --- |
| CN(C)CCNC(=O)/C(=C/c1ccc(-c2ccc(Cl)cc2)o1)NC(=O)c1ccccc1 | 102% | 98.6 | – | – |
| O=C(CCCN1C(=O)/C(=C/c2ccccc2Cl)SC1=S)NNC(=O)c1ccccc1Cl | 100% | 101 | – | – |
| Cc1c(C(=O)Nc2ccc(S(=O)(=O)N(C)C3CCN(C)CC3)cc2)oc2c(Cl)cccc12 | 102% | 99.1 | – | – |
| Cc1ccc(-c2cc3c(nn2)-c2ccccc2C3=O)cc1 | 98.6% | 88.7 | 92.8 | 94.8 |
| CC(C(=O)NC1CCCC1)N(C(=O)Cn1nnc(-c2ccc(F)cc2)n1)c1ccccc1F (configuration not stated) | 99.3% | 102 | – | – |
| CCCN1CCc2c(sc(NC(=O)c3ccc(S(=O)(=O)N4CCN(C(=O)OCC)CC4)cc3)c2C(N)=O)C1 | 78.5% | 85.4 | – | – |
| O=C(NCCc1ccccc1)c1ccc2c(c1)OCCCO2 | 101% | 102 | 100 | 99.5 |
| COc1cccc(-c2sc3ccc(OC)cc3c2-c2ccc(OCCN(C)C)cc2)c1 | 94.3% | 98.3 | – | – |
| COc1ccc(NS(=O)(=O)c2ccc3ccccc3c2)c2ncccc12 | 57.9% | 73.1 | – | – |
| NS(=O)(=O)c1ccc(CCNc2nn3c(-c4ccc(F)c(Cl)c4)cnc3s2)cc1 | 66.9% | 74.3 | 28.6 | 14.8 |
| Cc1ccc(-c2nc(C(Cl)Cl)c3ccccc3n2)cc1 | 96.2% | 97.4 | – | – |
| Cc1ccccc1NC(=O)Nc1nc(C(N)C2CCCCC2)cs1 (configuration not stated) | 98.9% | 99.7 | – | – |
| CS(=O)(=O)c1ccc(-c2sc3ccccc3c2C#CCCO)cc1 | 96% | 97.9 | 95.2 | 95.7 |
| CCCCCCCn1c(=N)n(CC(=O)c2ccco2)c2ccccc21 | 102% | 100 | 95.9 | 98 |
| N#Cc1cc2c(nc1SC1CC(=O)N(c3ccccc3)C1=O)CCC2 (configuration not stated) | 33.5% | 25.6 | – | – |
| Cc1ccc2sc(N(CCCN(C)C)C(=O)c3ccc(S(=O)(=O)N(C)C4CCCCC4)cc3)nc2c1C | 102% | 102 | – | – |
| COc1ccccc1C1c2ccc3ccccc3c2Oc2ncn(CCCO)c(=N)c21 (configuration not stated) | 102% | 98.3 | – | – |

| Compound | inhibition (PEG-3 [1]) | inhibition (PEG-3 [2]) [%] | inhibition (Rat fibroblasts (CREF) [3]) [%] | inhibition (Rat fibroblasts (CREF) [4]) [%] |
| --- | --- | --- | --- | --- |
| CC(=O)c1sc2c(c1OC(=O)c1ccc(Cl)cc1Cl)c(=O)n(-c1ccccc1)c(=S)n2-c1ccccc1 | 82.6% | 96.3 | 14.9 | 61.6 |
| COc1cc(Nc2c3ccccc3nc3ccccc23)cc(OC)c1OC | 102% | 102 | 92.9 | 72.1 |
| COC1=CC(=O)c2c(ccc3ncnc(N)c23)C1=O | 102% | 99 | 101 | 100 |
| Cc1cc(C(=O)CN2C(=O)c3ccccc3S2(=O)=O)c(C)n1-c1ccccc1 | 98.9% | 98 | 90.6 | 89.8 |
| NC(Cc1ccc(F)cc1)c1csc(Nc2cc(Oc3ccccc3)ncn2)n1 (configuration not stated) | 102% | 101 | 95.3 | 94.1 |
| N=c1n(CCN2CCCCC2)c2ccccc2n1CC(O)c1ccc(Cl)c(Cl)c1 (configuration not stated) | 99.3% | 98.6 | 100 | 99.7 |
| Cc1ccc(-c2cc3c(N=O)c4ccccc4c-3n[nH]2)cc1 | 75.1% | 86.7 | 87.3 | 78.5 |
| CCOC(=O)c1c(SCCN2CCCCC2)n(-c2ccccc2)c(=S)n(-c2ccccc2)c1=O | 97.7% | 102 | 90.4 | 94.6 |
| Brc1ccc(N/N=C(/N=Nc2nn[nH]n2)c2ccccc2)cc1 | 100% | 99.8 | 75.7 | 70 |
| O=C(NNC(=O)c1cccnc1SCc1cccc([N+](=O)[O-])c1)c1ccccn1 | 65.1% | 56.6 | 46.9 | 42.9 |
| O=c1oc2ccccc2cc1-c1cn2ccccc2n1 | 92.7% | 94.2 | 94.6 | 93.7 |
| CCc1ccc(/C=C2\SC(=S)N(CCCC(=O)NC3=NCCS3)C2=O)cc1 | 96% | 77.5 | 0.087 | 7.65 |
| O=C1C=CC(=O)N1c1ccc(-c2nc3ccccc3o2)cc1 | 99.3% | 101 | 101 | 100 |
| O=C(N/N=C/c1ccc(Cl)c([N+](=O)[O-])c1)c1cc(-c2ccc3c4c(cccc24)CC3)n[nH]1 | 95.1% [run 1, dose range 1, at 50 µM] | 93.6 | -4.6 | 4.99 |
| CCN1C=CC(=C2C(=O)c3ccccc3C2=O)C=C1 | 96.8% | 98.3 | 99.8 | 101 |
| Cc1ccc(/C=C2\SC(=S)N(CCCC(=O)NNC(=O)c3ccccc3O)C2=O)cc1 | 81.6% | 73.5 | 10.1 | 11 |
| Cc1ccc(OCC(=O)c2cc(C)n(-c3ccccc3)c2C)c([N+](=O)[O-])n1 | 77.6% | 74.5 | -20 | -61.9 |
